Measurements as given in PubChem BioAssay.
Results filed as inconclusive are left out. Active and inactive are the calls of the source.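 Rule for the calls, unless noted: active = inhibition above 50%, about 3 SD of the validation set; inactive = the rest.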

What was measured:
[1] = rapamycin-like changes in RPL19A-GFP expression – cell-based, S. cerevisiae, multiplex flow cytometry, primary screen (AID 1862; in the data active = percent of DMSO control GFP below about 86%;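 note: lower values mimic rapamycin by blocking the RPL19A rise seen in DMSO cells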); conditions: S. cerevisiae RPL19A-GFP strain, flow cytometry fluorescence, 3 h; at 10 µM; stronger effect = lower value
[2] = TOR pathway GLN3 branch reporter MEP2-GFP changes – S. cerevisiae, multiplex flow cytometry, primary screen (AID 1867;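 active = GFP response, as percent of the DMSO control, above the screen-wide mean plus 3 SD, about 139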;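 note: median GFP channel fluorescence of barcode-gated MEP2-GFP cells measured by flow cytometry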); conditions: S. cerevisiae MEP2-GFP strain, 3 h, at 10 µM, stronger effect = higher value, 100% means same as DMSO wells
[3] = TOR pathway RTG branch CIT2 reporter changes – S. cerevisiae, GFP fusion, multiplex flow cytometry, primary screen (AID 1870;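 active = percent response above a set limit, the screen-wide mean plus 3 SD, cut at about 130% in these data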;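 note: barcoded CIT2-GFP strain pooled with four other GFP strains with rapamycin as positive control; median GFP fluorescence per well over plate mean of DMSO wells so 100% = DMSO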); conditions: S. cerevisiae CIT2-GFP expression, 3 h, at 10 µM, stronger effect = higher value
[4] = TOR pathway LAP4-GFP level changes – S. cerevisiae, multiplex flow cytometry, primary screen (AID 1873;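 active = GFP signal, as percent of the solvent control, above the screen mean plus 3 SD, about 149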); conditions: S. cerevisiae LAP4-GFP expression, 3 h, at 10 µM, stronger effect = higher value
[5] = yeast AGP1-GFP level changes, GLN3 branch – cell-based, multiplex flow cytometry, S. cerevisiae, primary screen (AID 1887;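 active = GFP signal above the screen-wide mean plus 3 SD, that is over about 124.5% of the solvent control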;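 note: AGP1-GFP fusion strain of S. cerevisiae within a five-strain barcoded multiplex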); conditions: 3 h, at 10 µM, stronger effect = higher value
[6] = reduced mouse 2C T cell binding to pMHC/ICAM-1 vesicles – MLPCN validation set, flow cytometry, LFA-1/ICAM-1 modulator project, pilot screen (AID 2523;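 active = response below a set limit, under 55% cells CD8-positive and vesicle-bound, and CD8 cells' 90th-percentile brightness under 279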;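 for vesicle binding response: mean PE anti-B7-1 fluorescence of CD8+ cells relative to row control; 100% = QL9-loaded vesicles with DMSO vehicle in the same plate row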); conditions: 2C mouse CD8+ T cells, at 7 µM, stronger effect = lower value; double positive events: measured here: CD8+/vesicle+ event percentage
[7] = target: Integrin beta-1 (Homo sapiens) + Integrin alpha-4 (Homo sapiens) (UniProt P13612+P05556); assay: alpha4beta1 integrin LIBS antibody binding reduction – U937 cells, HUTS-21 mAb, flow cytometry, validation set, VLA-4 allosteric modulator project, pilot screen (AID 2674); conditions: HUTS-21 LIBS mAb binding, at 6.7 µM, stronger effect = higher value, binding induced by LDV ligand;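 note: antibody binding induced by the VLA-4 ligand LDV present at three times its Kd; 0% = LDV ligand with antibody and no compound and 100% = antibody without LDV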
[8] = calorie-restriction mimetic ROS inhibitors, yeast – validation compound set, pilot screen (AID 2706;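 active = superoxide response below 65% of plate, a cut near 3 SD across the whole screen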;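 note: yeast exposed to compound for one week at 30 degrees C before staining; 100% = mean of all compound wells on the same plate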); conditions: S. cerevisiae aging, superoxide DHE fluorescence; at 10 µM; stronger effect = lower value
[9] = target: Beta-adrenergic receptor kinase 1 (Homo sapiens) (UniProt P25098); assay: GRK2 binders displacing RNA aptamer, biochemical, validation, human GRK2, bead flow cytometry (AID 488806;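 active = aptamer binding inhibition above 30%, about 3 SD of noise from non-fluorescent compounds; inactive = inhibition at or below 30%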); conditions: bead-bound GRK2, FAM-aptamer displacement, at 10 µM, stronger effect = higher value
[10] = target: Beta-2 adrenergic receptor (Homo sapiens) (UniProt P07550); assay: agonist-induced loss of surface beta2AR – cell-based, FAP fluorogen, flow cytometry, validation set, pilot screen (AID 504459;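 active = percent response above 42, roughly 3 SD of non-fluorescent test compounds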;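 note: agonist-driven loss of surface beta2AR via internalization measured by FAP dye flow cytometry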); conditions: Am2.2-beta2AR cells, at 10 µM, stronger effect = higher value
[11] = target: AP-2 complex subunit beta (Homo sapiens) (UniProt P63010); assay: beta-arrestin/AP2 interaction blockers – biochemical, validation set, GST-AP2 beads, flow cytometry, pilot screen (AID 504541;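 active = inhibition above 54%, about 3 SD of non-fluorescent compounds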;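 note: AP2 carries R879A mutation and is captured from E. coli lysate; bead-bound FITC arrestin peptide fluorescence measuring arrestin peptide binding to AP2; 0% = DMSO wells and 100% = excess unlabeled arrestin peptide control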); conditions: FITC arrestin peptide, at 10 µM, stronger effect = higher value, AP2 beta2 appendage fragment, R879A mutant
[12] = cytosolic pH regulators acting via V-ATPase – S. cerevisiae, pHLuorin, HTS validation (AID 504600; in the data active = response above about 15%;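 note: plate controls were DMSO for no effect and reference compound for full effect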); conditions: V-ATPase proton transport, at 10 µM, stronger effect = higher value
[13] = test system: anti-desmoglein-3 scFv antibody binding to human DSG3; assay: blockers of pathogenic pemphigus antibody–desmoglein-3 binding – biochemical, validation compound set, bead-based, flow cytometry, pilot screen (AID 588368;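 active = binding below the plate cutoff, the plate median minus 3 SD, with a reading above zero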;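 note: signal is the median channel fluorescence of bead-bound GFP antibody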); conditions: Protein G beads, DSG3-Fc, scFv-GFP binding, at 10 µM, stronger effect = lower value
[14] = Nile Red efflux blockade in pump-expressing yeast – validation compound set, multiplex, phenotypic, pilot screen (AID 588506;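 active = efflux inhibition above 0.42, the validation set average plus 4 SD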;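 note: Nile Red retained in cells so higher fluorescence means more efflux inhibition; 0 = negative control wells and 1 = enniatin B 25 µM full block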); conditions: S. cerevisiae pump-expressing triplex, Nile Red efflux flow cytometry; at 10 µM; stronger effect = higher value; the pumps come from Candida albicans
[15] = target: ATP-binding cassette sub-family B member 6 (Homo sapiens) (UniProt Q9NP58); assay: blockers of ABCB6-driven porphyrin uptake – K562-ABCB6 cells, flow cytometry, validation set, pilot screen (AID 588550;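 active = inhibition above the screen-wide mean plus 3 SD, about 51%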;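 note: 0% = DMSO wells and 100% = benzethonium chloride 70 µM positive control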); conditions: K562-ABCB6 porphyrin accumulation, 1 h, at 10 µM, stronger effect = higher value
[16] = AML differentiation inducers, ER-HoxA9 marrow cells – cell-based, GFP/MAC1 double positive, flow cytometry, validation set, primary screen (AID 588685;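 active = differentiation response of at least 50%, scaled between solvent and reference control, from cells with both markers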;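 note: compound exposure lasts four days before antibody staining and flow analysis; 0% = DMSO wells and 100% = 5 µM fulvestrant positive control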); conditions: stronger effect = higher value, normalized: vehicle 0, fulvestrant 100

Sequence of AP-2 complex subunit beta (Homo sapiens) (P63010 whole entry, looked up, the tested form may be a part, one chain of several): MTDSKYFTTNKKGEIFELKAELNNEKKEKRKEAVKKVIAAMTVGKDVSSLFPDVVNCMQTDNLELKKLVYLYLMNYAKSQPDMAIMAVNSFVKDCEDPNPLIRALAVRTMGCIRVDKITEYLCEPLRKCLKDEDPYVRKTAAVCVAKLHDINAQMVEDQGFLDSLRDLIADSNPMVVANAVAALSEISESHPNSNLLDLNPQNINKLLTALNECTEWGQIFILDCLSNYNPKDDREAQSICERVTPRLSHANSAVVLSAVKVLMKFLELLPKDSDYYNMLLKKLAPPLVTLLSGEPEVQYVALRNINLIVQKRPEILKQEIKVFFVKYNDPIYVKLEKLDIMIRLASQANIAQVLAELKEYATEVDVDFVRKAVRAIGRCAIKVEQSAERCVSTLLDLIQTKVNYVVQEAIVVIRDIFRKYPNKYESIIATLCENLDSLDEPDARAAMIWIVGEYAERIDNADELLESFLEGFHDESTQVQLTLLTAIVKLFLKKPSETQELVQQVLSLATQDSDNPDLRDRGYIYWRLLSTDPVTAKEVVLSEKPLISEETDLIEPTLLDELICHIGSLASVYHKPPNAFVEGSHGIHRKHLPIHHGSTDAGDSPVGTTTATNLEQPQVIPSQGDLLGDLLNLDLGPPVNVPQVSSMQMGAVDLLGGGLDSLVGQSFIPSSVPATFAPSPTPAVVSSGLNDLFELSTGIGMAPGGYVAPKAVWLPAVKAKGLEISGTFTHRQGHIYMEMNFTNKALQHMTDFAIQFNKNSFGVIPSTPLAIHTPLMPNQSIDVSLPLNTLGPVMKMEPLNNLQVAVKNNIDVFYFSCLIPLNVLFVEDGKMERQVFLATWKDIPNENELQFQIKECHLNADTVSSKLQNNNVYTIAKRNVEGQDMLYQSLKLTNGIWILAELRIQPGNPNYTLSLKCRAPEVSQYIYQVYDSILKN
Sequence of Beta-2 adrenergic receptor (Homo sapiens) (P07550 whole entry, looked up): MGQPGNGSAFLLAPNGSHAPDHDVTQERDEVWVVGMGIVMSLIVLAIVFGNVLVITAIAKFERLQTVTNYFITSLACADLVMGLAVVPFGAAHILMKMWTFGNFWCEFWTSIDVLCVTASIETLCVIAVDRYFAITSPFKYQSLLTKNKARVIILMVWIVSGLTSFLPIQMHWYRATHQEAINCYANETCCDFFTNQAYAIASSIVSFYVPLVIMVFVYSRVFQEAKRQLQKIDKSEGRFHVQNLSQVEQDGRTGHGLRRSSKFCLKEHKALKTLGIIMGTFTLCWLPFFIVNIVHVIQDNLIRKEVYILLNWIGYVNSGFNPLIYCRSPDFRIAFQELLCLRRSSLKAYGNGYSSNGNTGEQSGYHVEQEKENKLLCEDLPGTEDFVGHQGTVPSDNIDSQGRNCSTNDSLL
Sequence of Beta-adrenergic receptor kinase 1 (Homo sapiens) (P25098 whole entry, looked up): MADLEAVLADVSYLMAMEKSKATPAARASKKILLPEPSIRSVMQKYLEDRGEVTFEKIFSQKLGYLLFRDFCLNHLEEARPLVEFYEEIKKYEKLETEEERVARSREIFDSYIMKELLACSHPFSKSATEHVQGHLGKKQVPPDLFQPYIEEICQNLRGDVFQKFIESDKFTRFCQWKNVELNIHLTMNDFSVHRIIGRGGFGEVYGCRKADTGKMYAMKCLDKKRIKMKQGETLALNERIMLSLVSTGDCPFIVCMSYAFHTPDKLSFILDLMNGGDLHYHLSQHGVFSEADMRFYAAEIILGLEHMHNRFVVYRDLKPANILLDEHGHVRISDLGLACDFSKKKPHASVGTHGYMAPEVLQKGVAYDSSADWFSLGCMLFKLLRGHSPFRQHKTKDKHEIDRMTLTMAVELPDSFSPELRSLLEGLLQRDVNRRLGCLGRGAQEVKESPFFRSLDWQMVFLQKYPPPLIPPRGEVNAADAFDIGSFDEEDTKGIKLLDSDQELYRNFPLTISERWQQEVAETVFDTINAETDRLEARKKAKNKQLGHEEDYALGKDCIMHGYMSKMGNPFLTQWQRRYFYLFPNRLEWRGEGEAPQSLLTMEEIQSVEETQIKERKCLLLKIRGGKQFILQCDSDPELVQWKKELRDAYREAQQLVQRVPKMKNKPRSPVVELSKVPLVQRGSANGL
Sequence of ATP-binding cassette sub-family B member 6 (Homo sapiens) (Q9NP58 whole entry, looked up): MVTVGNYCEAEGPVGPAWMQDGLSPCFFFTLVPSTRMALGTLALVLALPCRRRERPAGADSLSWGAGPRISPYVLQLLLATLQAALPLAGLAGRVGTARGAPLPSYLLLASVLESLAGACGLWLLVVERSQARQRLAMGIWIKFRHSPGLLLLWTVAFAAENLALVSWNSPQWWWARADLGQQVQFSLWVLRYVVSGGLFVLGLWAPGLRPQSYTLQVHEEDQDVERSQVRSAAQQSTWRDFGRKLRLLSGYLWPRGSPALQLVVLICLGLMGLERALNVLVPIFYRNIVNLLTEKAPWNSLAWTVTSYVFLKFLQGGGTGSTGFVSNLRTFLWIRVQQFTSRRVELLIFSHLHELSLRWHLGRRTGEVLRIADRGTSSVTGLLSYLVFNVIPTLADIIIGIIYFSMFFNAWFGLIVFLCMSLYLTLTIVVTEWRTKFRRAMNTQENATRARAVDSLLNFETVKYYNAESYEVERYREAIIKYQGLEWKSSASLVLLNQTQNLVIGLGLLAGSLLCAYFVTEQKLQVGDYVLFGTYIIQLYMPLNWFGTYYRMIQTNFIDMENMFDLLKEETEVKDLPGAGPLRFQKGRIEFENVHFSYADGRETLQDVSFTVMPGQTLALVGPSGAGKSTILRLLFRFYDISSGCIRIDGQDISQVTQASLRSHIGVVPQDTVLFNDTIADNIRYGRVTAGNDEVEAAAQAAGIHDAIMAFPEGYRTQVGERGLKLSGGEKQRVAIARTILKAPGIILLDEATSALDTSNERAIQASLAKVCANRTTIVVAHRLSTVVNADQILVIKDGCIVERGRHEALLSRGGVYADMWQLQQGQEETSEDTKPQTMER
Sequence of Integrin beta-1 (Homo sapiens) + Integrin alpha-4 (Homo sapiens) (P05556 whole entry, looked up): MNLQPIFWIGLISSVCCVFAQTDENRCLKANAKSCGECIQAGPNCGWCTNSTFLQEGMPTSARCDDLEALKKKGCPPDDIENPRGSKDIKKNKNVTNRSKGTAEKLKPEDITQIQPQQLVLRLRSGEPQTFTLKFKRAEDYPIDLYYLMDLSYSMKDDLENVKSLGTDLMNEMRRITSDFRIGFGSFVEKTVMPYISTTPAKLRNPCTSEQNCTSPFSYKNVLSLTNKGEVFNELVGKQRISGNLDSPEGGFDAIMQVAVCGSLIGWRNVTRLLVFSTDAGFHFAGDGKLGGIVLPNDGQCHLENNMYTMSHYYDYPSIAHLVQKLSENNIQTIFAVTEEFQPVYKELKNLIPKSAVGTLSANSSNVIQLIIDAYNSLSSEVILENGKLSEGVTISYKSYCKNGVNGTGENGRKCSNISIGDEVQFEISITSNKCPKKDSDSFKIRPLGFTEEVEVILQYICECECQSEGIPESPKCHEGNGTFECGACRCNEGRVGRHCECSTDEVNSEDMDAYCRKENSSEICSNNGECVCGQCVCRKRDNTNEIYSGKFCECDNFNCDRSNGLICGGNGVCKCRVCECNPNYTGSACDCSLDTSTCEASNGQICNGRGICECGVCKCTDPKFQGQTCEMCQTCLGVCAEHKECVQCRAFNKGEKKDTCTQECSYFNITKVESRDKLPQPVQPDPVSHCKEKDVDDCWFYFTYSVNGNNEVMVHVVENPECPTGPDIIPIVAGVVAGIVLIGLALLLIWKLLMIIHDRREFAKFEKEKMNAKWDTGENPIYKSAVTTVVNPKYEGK
Sequence of Integrin beta-1 (Homo sapiens) + Integrin alpha-4 (Homo sapiens) (P13612 whole entry, looked up): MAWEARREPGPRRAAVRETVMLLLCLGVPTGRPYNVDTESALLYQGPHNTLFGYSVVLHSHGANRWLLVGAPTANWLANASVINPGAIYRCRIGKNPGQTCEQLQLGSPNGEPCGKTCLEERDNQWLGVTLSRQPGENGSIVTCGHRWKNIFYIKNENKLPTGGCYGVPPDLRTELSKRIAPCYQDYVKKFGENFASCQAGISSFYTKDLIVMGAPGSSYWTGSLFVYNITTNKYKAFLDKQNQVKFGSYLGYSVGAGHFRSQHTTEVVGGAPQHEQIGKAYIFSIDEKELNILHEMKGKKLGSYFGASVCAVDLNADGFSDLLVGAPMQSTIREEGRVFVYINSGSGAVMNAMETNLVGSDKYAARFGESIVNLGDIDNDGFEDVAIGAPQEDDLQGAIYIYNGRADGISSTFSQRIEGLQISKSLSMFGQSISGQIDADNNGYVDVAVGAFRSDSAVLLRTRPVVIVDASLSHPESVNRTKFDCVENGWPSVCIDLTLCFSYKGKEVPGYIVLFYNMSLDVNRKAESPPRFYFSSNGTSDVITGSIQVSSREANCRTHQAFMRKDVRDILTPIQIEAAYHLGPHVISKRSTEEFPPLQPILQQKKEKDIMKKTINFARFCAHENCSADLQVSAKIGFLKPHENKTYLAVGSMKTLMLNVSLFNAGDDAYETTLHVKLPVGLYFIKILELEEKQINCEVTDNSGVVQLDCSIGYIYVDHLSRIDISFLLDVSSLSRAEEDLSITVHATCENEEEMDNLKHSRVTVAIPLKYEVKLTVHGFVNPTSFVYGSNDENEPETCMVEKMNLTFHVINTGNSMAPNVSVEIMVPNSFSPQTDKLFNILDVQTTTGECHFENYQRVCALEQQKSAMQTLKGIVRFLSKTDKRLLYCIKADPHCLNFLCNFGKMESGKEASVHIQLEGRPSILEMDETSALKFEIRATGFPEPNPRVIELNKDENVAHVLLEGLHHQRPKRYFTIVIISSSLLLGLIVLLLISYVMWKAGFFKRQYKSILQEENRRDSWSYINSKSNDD

Cc1cccc2c(C(=O)O)cc(-c3cccnc3)nc12
63.5%: double positive events [6]
inactive: percent of DMSO control GFP [1] 104% | GFP response vs DMSO [2] 105% | percent response of DMSO control [3] 95.4% | GFP response vs DMSO [4] 98% | GFP response, % of DMSO [5] 101% | vesicle binding response [6] 140% | inhibition [7] 3.7% | superoxide response (% of plate) [8] 102% | aptamer binding inhibition [9] 0% | response [10] -8.08% | inhibition [11] -0.94% | response [12] 2.28% | binding (% of control) [13] 95% | efflux inhibition (fraction of control) [14] -0.01 | inhibition [15] -3% | differentiation response [16] 7.09%

CC1=NN(C(=O)c2ccc(Br)cc2)C(O)(c2ccccc2)C1 (stereo not drawn)
inactive: percent of DMSO control GFP [1] 100% | GFP response vs DMSO [2] 96.6% | percent response of DMSO control [3] 102% | GFP response vs DMSO [4] 109% | GFP response, % of DMSO [5] 103% | vesicle binding response [6] 165% | inhibition [7] 13.7% | superoxide response (% of plate) [8] 86.9% | aptamer binding inhibition [9] 0% | response [10] 5.99% | inhibition [11] -5.19% | response [12] -3.1% | binding (% of control) [13] 96.8% | efflux inhibition (fraction of control) [14] 0.36 | inhibition [15] -9% | differentiation response [16] -4.57%
64.3%: double positive events [6]

CC(C)C(CCN1C(=O)CCC1=O)C1CCOC(C)(C)C1 (stereo not drawn)
62.8%: double positive events [6]
inactive: percent of DMSO control GFP [1] 103% | GFP response vs DMSO [2] 104% | percent response of DMSO control [3] 100% | GFP response vs DMSO [4] 95.8% | GFP response, % of DMSO [5] 101% | vesicle binding response [6] 130% | inhibition [7] 3.98% | superoxide response (% of plate) [8] 103% | aptamer binding inhibition [9] 11% | response [10] -1.22% | inhibition [11] -12.4% | response [12] -0.12% | binding (% of control) [13] 98.8% | efflux inhibition (fraction of control) [14] 0.42 | inhibition [15] 10% | differentiation response [16] 4.97%

CC(C)C12CN3CC(C(C)C)(CN(C1)C3c1ccccc1O)C2=O (stereo not drawn)
inactive: percent of DMSO control GFP [1] 94.4% | GFP response vs DMSO [2] 120% | percent response of DMSO control [3] 104% | GFP response vs DMSO [4] 75.9% | GFP response, % of DMSO [5] 87% | vesicle binding response [6] 192% | inhibition [7] 10.3% | superoxide response (% of plate) [8] 94.7% | aptamer binding inhibition [9] 6% | response [10] -10.3% | inhibition [11] -9.47% | response [12] -6% | binding (% of control) [13] 99% | efflux inhibition (fraction of control) [14] 0.12 | inhibition [15] 5% | differentiation response [16] -6.55%
66.6%: double positive events [6]

COc1ccc(CCNC(=O)c2ccc(Cl)cc2)cc1OC
59.6%: double positive events [6]
inactive: percent of DMSO control GFP [1] 103% | GFP response vs DMSO [2] 109% | percent response of DMSO control [3] 107% | GFP response vs DMSO [4] 121% | GFP response, % of DMSO [5] 111% | vesicle binding response [6] 196% | inhibition [7] 2.93% | superoxide response (% of plate) [8] 107% | aptamer binding inhibition [9] -1% | response [10] 6.98% | inhibition [11] -0.98% | response [12] -0.59% | binding (% of control) [13] 104% | efflux inhibition (fraction of control) [14] 0.39 | inhibition [15] -7% | differentiation response [16] -17.7%

CCOc1cc2c(cc1OCC)C(c1ccccc1)N(c1ccc(C(=O)O)cc1)C(=O)C2 (stereo not drawn)
61.4%: double positive events [6]
inactive: percent of DMSO control GFP [1] 106% | GFP response vs DMSO [2] 109% | percent response of DMSO control [3] 95.5% | GFP response vs DMSO [4] 113% | GFP response, % of DMSO [5] 107% | vesicle binding response [6] 151% | inhibition [7] 11% | superoxide response (% of plate) [8] 92% | aptamer binding inhibition [9] -1% | response [10] 3.08% | inhibition [11] -11.9% | response [12] 1.91% | binding (% of control) [13] 96.8% | efflux inhibition (fraction of control) [14] -0.1 | inhibition [15] 7% | differentiation response [16] 8.59%

Cc1ccc(SCC(=O)Nc2nccs2)cc1
inactive: percent of DMSO control GFP [1] 101% | GFP response vs DMSO [2] 105% | percent response of DMSO control [3] 98.6% | GFP response vs DMSO [4] 120% | GFP response, % of DMSO [5] 99.7% | vesicle binding response [6] 4850% | inhibition [7] 6.4% | superoxide response (% of plate) [8] 110% | aptamer binding inhibition [9] 4% | response [10] -0.63% | inhibition [11] -4.67% | response [12] -0.83% | binding (% of control) [13] 95.3% | efflux inhibition (fraction of control) [14] -0.24 | inhibition [15] 4% | differentiation response [16] -2.4%
60.5%: double positive events [6]

COc1ccc(-c2c[n+](CC(=O)OC3CC(C)CCC3C(C)C)c3n2CCC3)cc1 (stereo not drawn)
57.8%: double positive events [6]
inactive: percent of DMSO control GFP [1] 99.5% | GFP response vs DMSO [2] 105% | percent response of DMSO control [3] 102% | GFP response vs DMSO [4] 97% | GFP response, % of DMSO [5] 98.6% | vesicle binding response [6] 42.8% | inhibition [7] 5.61% | superoxide response (% of plate) [8] 97.3% | aptamer binding inhibition [9] -6% | response [10] -0.25% | inhibition [11] -5.29% | response [12] 8.78% | binding (% of control) [13] 108% | efflux inhibition (fraction of control) [14] 0.28 | inhibition [15] 6% | differentiation response [16] -3.11%

CNCCCC1c2ccccc2C=Cc2ccccc21
71.4%: double positive events [6]
inactive: percent of DMSO control GFP [1] 96.1% | GFP response vs DMSO [2] 116% | percent response of DMSO control [3] 108% | GFP response vs DMSO [4] 83.1% | GFP response, % of DMSO [5] 97% | vesicle binding response [6] 307% | inhibition [7] 8.4% | superoxide response (% of plate) [8] 103% | aptamer binding inhibition [9] -3% | response [10] 23.4% | inhibition [11] -2.69% | response [12] 0.79% | binding (% of control) [13] 101% | efflux inhibition (fraction of control) [14] 0.16 | inhibition [15] 9% | differentiation response [16] -3.28%
